The results in this text go back to article PMC7819943, “Rice protein-binding microarrays: a tool to detect cis-acting elements near promoter regions in rice”.

The full ranking holds about 68,000 sequences; the median of “fluorescence intensity (a.u.)” is about 9,100, and the highest 2% start at about 16,000. This excerpt belongs to a sample that is enriched for the highest values.

OsWRKY34, sequence (Q0JBA9 entry or part of it): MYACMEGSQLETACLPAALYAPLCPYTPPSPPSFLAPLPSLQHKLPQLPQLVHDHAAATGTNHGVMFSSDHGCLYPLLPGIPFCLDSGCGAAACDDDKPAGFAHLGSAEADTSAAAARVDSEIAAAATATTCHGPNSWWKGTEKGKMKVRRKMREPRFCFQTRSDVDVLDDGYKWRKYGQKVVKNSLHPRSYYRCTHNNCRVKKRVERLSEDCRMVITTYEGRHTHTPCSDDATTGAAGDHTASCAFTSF

For the assay, the target named is OsWRKY34 (Oryza sativa, UniProt Q0JBA9 1-250). Briefly: protein-binding microarray (RPBM); PBS, 2% BSA, 51.3 ng/ul salmon testes DNA, 50 uM zinc acetate, 200 nM TF, 25 C, 1 h; high values mean tight binding. Conditions: protein: recombinant; tags: N-terminal polyhistidine and DsRed monomer fusion (pET32a); label: CyDye5-dUTP incorporated in the synthesized complementary strand; 3' TTTTT single-stranded linker to array surface; dsDNA, one strand shown. A digest of the protocol:
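Binding signal is defined as the fluorescence intensity of each feature in arbitrary units, read on an Axon 4000B scanner. Transcription factors with N-terminal polyhistidine and DsRed fusions came from E. coli BL21-CodonPlus and were purified on Ni–NTA. They were incubated at 200 nM for 1 h at 25 °C on a custom Agilent array that had been made double-stranded with Cy5-dUTP, with 50 µM zinc acetate present, and the array was washed.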
With “TTTCTGAGAGGCATAGTTCATGTTTCCCCATATATACTTCCGGAGTCACCTAGTGCAG”, the binding signal was 8830 fluorescence intensity (a.u.).
As for “GAAAAATCTTTCCAGTGGTAGTGTGTTGCTCTCGGCCTCGCGGAGTCACCTAGTGCAG”, the binding signal is 8320 fluorescence intensity (a.u.).
To “CGCTGTTGACTTTTTTAAAAATGTTTGACCGTTCATCTTACGGAGTCACCTAGTGCAG” belongs 33600 fluorescence intensity (a.u.); to “CCTTCCGTTTGACACTGTTGACTTTTTTAAATATGTTTGACGGAGTCACCTAGTGCAG”, 16100 fluorescence intensity (a.u.).
The result for “CGGGGTGGGAGCAGGGGTCGCGCGGCGGGGTGCGGCCATGCGGAGTCACCTAGTGCAG” reads 10100 fluorescence intensity (a.u.); that for “GCATTCGTTTCAGGCTGTTCCCAACCTCTCTCCCTTGTTTCGGAGTCACCTAGTGCAG”, 12000 fluorescence intensity (a.u.); that for “ACTTGCCTTGTTTCTTGTTCTTGTTCATTTCGACCGTTGTCGGAGTCACCTAGTGCAG”, 17100 fluorescence intensity (a.u.).
With “CTTGTGGCTTGTGCAATTCTGTTTCATCGAGTTTGTTAACCGGAGTCACCTAGTGCAG”, the binding signal was 8830 fluorescence intensity (a.u.).
The result for “TCTCTCTCACTCTTCCGGTCTTCCCTGGGCAGGCTAGCCGCGGAGTCACCTAGTGCAG” reads 8840 fluorescence intensity (a.u.).
To “ACAAATCCTGGTCATTTCTTGACCGTATGAATTCTAGAAACGGAGTCACCTAGTGCAG” belongs 9650 fluorescence intensity (a.u.).
The result for “TCTGAGTGGTTCTCTGGGCGTTGTTGGTGCGTTCTTGATCCGGAGTCACCTAGTGCAG” reads 8900 fluorescence intensity (a.u.); that for “ATCTCCGTCGGTGGGGAAAAGGAGGTGGGGAGGGGAGGAGCGGAGTCACCTAGTGCAG”, 18800 fluorescence intensity (a.u.).
Consider “TTTTTCTCGGTAATTTTGTGATTGGTCTACTCCTACAAAACGGAGTCACCTAGTGCAG”, for which the binding signal is 8290 fluorescence intensity (a.u.).
Turning to “CCGCCGCCGCCTCCTGCTCCTTCGACCTGCCCCGGCCCCGCGGAGTCACCTAGTGCAG”, the binding signal is 8870 fluorescence intensity (a.u.).
With “ATCATATGAACACGTTATCTTTTTATTTTATACCGGTTCACGGAGTCACCTAGTGCAG”, the binding signal is 8840 fluorescence intensity (a.u.).
As for “ATGTCGGCGGCGGGCGGCGGCGGCGGCGTGGGGAAGGTGGCGGAGTCACCTAGTGCAG”, the binding signal was 9040 fluorescence intensity (a.u.).
As to “TATATATATATATATATATATATATATATGTGTGTGTGTGCGGAGTCACCTAGTGCAG”, the binding signal was 13700 fluorescence intensity (a.u.).
The result for “CTTCTGCTGCTTCTCTCTCTCTCTCTGTGTCTAGTCTACCCGGAGTCACCTAGTGCAG” reads 9420 fluorescence intensity (a.u.); that for “CGTCCGTCTCCATCTGACACCTCCCAGTGCTTGCGCCCATCGGAGTCACCTAGTGCAG”, 8030 fluorescence intensity (a.u.).
With “TCTATTTTATAATCGGTGTGTTTGACTGGTATTTTTTAGCCGGAGTCACCTAGTGCAG”, the binding signal was 8930 fluorescence intensity (a.u.).
To “TTGTGCTGGTTTTGGTTTTGGTTTTGGGTTGCATGTATGTCGGAGTCACCTAGTGCAG” belongs 9790 fluorescence intensity (a.u.); to “GGAGGTGGGGATGGTGGGAGGTTTTGGTTTGGTAAAATAGCGGAGTCACCTAGTGCAG”, 19800 fluorescence intensity (a.u.); to “ATCTCTAATTCTATTGGGTGCATGTATTGTACTATTTATTCGGAGTCACCTAGTGCAG”, 9280 fluorescence intensity (a.u.).
In the case of “ATTTGTTCCCATCCATCTCGGCCCTGTCGCCATTGTGCCACGGAGTCACCTAGTGCAG”, the binding signal was 9450 fluorescence intensity (a.u.).
“TTTTGCTACAGTGCTCGGATATATCTGGGACGTCCATTTTCGGAGTCACCTAGTGCAG”: the binding signal is 10200 fluorescence intensity (a.u.).
As for “CCCTAAACAGGTCAACCTCAGGTGTTGACTAGAGTACTAGCGGAGTCACCTAGTGCAG”, the binding signal was 8290 fluorescence intensity (a.u.).
On to “AATGTATGACGCCGTTGACTTTTTGCCCAACGTTTGACCACGGAGTCACCTAGTGCAG”, for which the binding signal is 38700 fluorescence intensity (a.u.).
Turning to “CTCCTCATCCATCCACCACACCACTTGCCTCCAAACAAAACGGAGTCACCTAGTGCAG”, the binding signal was 9340 fluorescence intensity (a.u.).
For the sequence “TTGGATTGGGCTGCGGACCTGCGGTGGAGGGATTCAGGGTCGGAGTCACCTAGTGCAG”, the binding signal was 8240 fluorescence intensity (a.u.).
On to “TTTTTTGTCGGACTTTTTTCTTCATTTTTTACCTCTTTTGCGGAGTCACCTAGTGCAG”, for which the binding signal was 16900 fluorescence intensity (a.u.).
To “TCCCCATGCCATGCAAAATAAATATCCATATTACCGTTTCCGGAGTCACCTAGTGCAG” belongs 8320 fluorescence intensity (a.u.); to “GGCGGGGCAGACGGAGGCCGACGGCTGCAGCGGGCTGGGGCGGAGTCACCTAGTGCAG”, 9010 fluorescence intensity (a.u.); to “CAACAACATCATCATCGCTCACATCCGCATCTCCACACAACGGAGTCACCTAGTGCAG”, 13500 fluorescence intensity (a.u.).
With “AATGTATTTGTCTTATGTTAAATATATTACTACTCTTTTTCGGAGTCACCTAGTGCAG”, the binding signal is 8080 fluorescence intensity (a.u.).
The result for “GACCGAGAGCAGGCGACGGGGTGGGTGGAGGTAGTGAGAACGGAGTCACCTAGTGCAG” reads 9200 fluorescence intensity (a.u.).
To “TCCGTCGTCTTCCTTTACTGGTTCTATGTCTTCTCAGTAACGGAGTCACCTAGTGCAG” belongs 10800 fluorescence intensity (a.u.); to “GGATTGGTTTTGAGATTGTTCTGTCAGATGGGGATTGTTTCGGAGTCACCTAGTGCAG”, 12700 fluorescence intensity (a.u.).
For “GGTGCGGGGTGGCGGTGCTCGGCCACAGCGGCGCGCGGGGCGGAGTCACCTAGTGCAG”, the binding signal is 8130 fluorescence intensity (a.u.).
To “AGAATTCCGATCGCCACCCCGCGGTTCTGCTCTCGCCGGCCGGAGTCACCTAGTGCAG” belongs 9150 fluorescence intensity (a.u.).
In the case of “GGGAGAGGGGTGTGGGGCGGAGAGGGAGAGGGAGATGGGACGGAGTCACCTAGTGCAG”, the binding signal was 9680 fluorescence intensity (a.u.).
To “CATCGTTGACCAAGAATAAGAACAGCGAATTTGCATAATGCGGAGTCACCTAGTGCAG” belongs 14700 fluorescence intensity (a.u.).
“TAAATATTTGACACCGTTGACTTTTTACACATATTTGACCCGGAGTCACCTAGTGCAG”: the binding signal was 35100 fluorescence intensity (a.u.).
The result for “TTGACATCCTACGTTTGTGTTCCTCGTCACTCCACTATCGCGGAGTCACCTAGTGCAG” reads 8040 fluorescence intensity (a.u.); that for “ACGCTTGGTGGGGTGGGGTGGTGCTGGTGCCATGAACTGCCGGAGTCACCTAGTGCAG”, 22300 fluorescence intensity (a.u.).
On to “AGGTACGCACGCGCGGTGGAGGAGGAGGAGGAGGAGGAGGCGGAGTCACCTAGTGCAG”, for which the binding signal was 10900 fluorescence intensity (a.u.).
Consider “TTTTTATTCCACCGCTTTGTCGTTCTCGCAATCTCGCTGTCGGAGTCACCTAGTGCAG”, for which the binding signal is 17700 fluorescence intensity (a.u.).
